ChEMBL document CHEMBL1961873, “Compounds: GSK PKIS; Assays: Nanosyn kinase panel” (2012)

Experiments:
[1] = molecular target: Serine/threonine-protein kinase pim-2 (Homo sapiens) (UniProt Q9P1W9); details: at 1 µM;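 further: each value is a mean of the inhibition measurements against the kinase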
[2] = molecular target: Serine/threonine-protein kinase pim-3 (Homo sapiens) (UniProt Q86V86); details: at 0.1 µM
[3] = molecular target: Serine/threonine-protein kinase pim-3 (Homo sapiens) (UniProt Q86V86); details: at 1 µM
[4] = molecular target: T1, MAP kinase-activated protein kinase 5 (Homo sapiens) (UniProt Q8IW41); details: at 0.1 µM
T1 sequence (whole entry): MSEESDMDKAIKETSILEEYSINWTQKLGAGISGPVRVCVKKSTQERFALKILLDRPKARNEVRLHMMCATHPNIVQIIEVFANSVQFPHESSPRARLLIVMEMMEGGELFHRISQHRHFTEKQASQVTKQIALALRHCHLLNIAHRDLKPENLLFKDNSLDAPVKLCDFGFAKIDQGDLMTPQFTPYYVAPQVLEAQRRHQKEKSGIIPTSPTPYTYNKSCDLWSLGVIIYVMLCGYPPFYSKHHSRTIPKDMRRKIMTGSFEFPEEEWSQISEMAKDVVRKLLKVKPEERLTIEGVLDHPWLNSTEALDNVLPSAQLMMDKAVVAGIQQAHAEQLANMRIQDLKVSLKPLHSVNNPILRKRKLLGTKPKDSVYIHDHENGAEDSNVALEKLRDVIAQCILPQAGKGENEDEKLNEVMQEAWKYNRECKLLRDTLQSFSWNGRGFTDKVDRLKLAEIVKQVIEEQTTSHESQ

[5] = molecular target: T1, MAP kinase-activated protein kinase 5 (Homo sapiens); details: at 1 µM
[6] = molecular target: Serine/threonine-protein kinase SIK1 (Homo sapiens) (UniProt P57059); details: at 0.1 µM
[7] = molecular target: Serine/threonine-protein kinase SIK1 (Homo sapiens) (UniProt P57059); details: at 1 µM
[8] = molecular target: Serine/threonine-protein kinase SIK2 (Homo sapiens) (UniProt Q9H0K1); details: at 0.1 µM
[9] = molecular target: Serine/threonine-protein kinase SIK2 (Homo sapiens) (UniProt Q9H0K1); details: at 1 µM
[10] = molecular target: T2, Serine/threonine-protein kinase TBK1 (Homo sapiens) (UniProt Q9UHD2); details: at 0.1 µM
T2 sequence (whole entry): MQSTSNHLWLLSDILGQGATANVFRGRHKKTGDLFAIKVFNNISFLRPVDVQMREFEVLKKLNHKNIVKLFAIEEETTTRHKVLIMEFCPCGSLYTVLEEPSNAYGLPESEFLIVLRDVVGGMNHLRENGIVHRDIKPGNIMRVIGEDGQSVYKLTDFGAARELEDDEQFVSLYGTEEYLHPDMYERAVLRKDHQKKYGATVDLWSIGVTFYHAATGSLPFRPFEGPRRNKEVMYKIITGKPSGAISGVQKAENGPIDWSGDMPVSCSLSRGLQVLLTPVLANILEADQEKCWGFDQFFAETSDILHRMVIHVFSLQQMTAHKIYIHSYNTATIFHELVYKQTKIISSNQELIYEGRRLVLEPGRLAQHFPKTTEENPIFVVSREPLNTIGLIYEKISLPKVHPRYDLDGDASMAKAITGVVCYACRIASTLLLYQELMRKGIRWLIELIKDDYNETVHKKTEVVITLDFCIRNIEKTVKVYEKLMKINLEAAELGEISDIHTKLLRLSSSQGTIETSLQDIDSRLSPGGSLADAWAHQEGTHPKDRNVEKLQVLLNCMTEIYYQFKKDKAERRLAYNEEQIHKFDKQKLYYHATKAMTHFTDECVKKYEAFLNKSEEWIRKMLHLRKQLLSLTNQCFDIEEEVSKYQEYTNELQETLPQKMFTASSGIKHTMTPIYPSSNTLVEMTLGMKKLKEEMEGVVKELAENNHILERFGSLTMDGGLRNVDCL

[11] = molecular target: T2, Serine/threonine-protein kinase TBK1 (Homo sapiens); details: at 1 µM
[12] = molecular target: T3, Testis-specific serine/threonine-protein kinase 1 (Homo sapiens) (UniProt Q9BXA7); details: at 0.1 µM
T3 sequence (whole entry): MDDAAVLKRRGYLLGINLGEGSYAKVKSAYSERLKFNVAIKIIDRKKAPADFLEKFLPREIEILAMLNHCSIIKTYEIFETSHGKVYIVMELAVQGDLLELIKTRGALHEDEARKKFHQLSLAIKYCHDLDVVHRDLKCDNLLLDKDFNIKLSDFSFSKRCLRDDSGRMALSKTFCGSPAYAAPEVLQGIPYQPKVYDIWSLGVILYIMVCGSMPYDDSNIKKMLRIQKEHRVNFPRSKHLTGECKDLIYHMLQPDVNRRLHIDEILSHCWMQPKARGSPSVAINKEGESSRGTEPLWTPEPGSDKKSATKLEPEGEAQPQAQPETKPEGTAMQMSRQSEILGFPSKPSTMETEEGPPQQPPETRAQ

[13] = molecular target: T3, Testis-specific serine/threonine-protein kinase 1 (Homo sapiens); details: at 1 µM
[14] = molecular target: T4, Testis-specific serine/threonine-protein kinase 2 (Homo sapiens) (UniProt Q96PF2); details: at 0.1 µM
T4 sequence (whole entry): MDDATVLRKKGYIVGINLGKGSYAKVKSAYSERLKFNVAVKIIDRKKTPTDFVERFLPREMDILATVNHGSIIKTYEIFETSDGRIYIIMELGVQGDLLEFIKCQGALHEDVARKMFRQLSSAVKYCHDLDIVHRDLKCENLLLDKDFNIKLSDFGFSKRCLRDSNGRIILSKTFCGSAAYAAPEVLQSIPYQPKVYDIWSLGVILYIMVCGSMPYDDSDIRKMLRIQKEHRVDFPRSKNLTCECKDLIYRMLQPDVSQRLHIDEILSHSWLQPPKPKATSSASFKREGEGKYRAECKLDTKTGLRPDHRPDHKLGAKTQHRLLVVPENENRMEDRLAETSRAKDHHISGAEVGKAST

[15] = molecular target: T4, Testis-specific serine/threonine-protein kinase 2 (Homo sapiens); details: at 1 µM
[16] = molecular target: Casein kinase I isoform alpha (Homo sapiens) (UniProt P48729); details: at 0.1 µM
[17] = molecular target: Casein kinase I isoform alpha (Homo sapiens) (UniProt P48729); details: at 1 µM
[18] = molecular target: Casein kinase I isoform gamma-1 (Homo sapiens) (UniProt Q9HCP0); details: at 0.1 µM
[19] = molecular target: Casein kinase I isoform gamma-1 (Homo sapiens) (UniProt Q9HCP0); details: at 1 µM
[20] = molecular target: Casein kinase I isoform gamma-2 (Homo sapiens) (UniProt P78368); details: at 0.1 µM;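 further: values are mean inhibition figures reported as part of the GSK PKIS dataset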
Chain of Casein kinase I isoform gamma-2 (Homo sapiens) (P78368 whole entry, looked up, canonical isoform): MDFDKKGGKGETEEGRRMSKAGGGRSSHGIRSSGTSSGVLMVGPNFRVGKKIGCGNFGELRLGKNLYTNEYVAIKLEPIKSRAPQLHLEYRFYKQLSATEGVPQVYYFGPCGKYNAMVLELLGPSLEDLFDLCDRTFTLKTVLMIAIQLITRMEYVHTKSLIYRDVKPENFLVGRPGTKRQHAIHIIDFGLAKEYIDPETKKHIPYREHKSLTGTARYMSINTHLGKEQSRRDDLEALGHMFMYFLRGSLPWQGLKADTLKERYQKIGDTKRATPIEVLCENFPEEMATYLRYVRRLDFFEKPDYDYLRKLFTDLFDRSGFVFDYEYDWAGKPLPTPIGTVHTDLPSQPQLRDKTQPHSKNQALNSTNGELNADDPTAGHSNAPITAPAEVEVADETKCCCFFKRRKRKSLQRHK

Chain of Serine/threonine-protein kinase SIK1 (Homo sapiens) (P57059 whole entry): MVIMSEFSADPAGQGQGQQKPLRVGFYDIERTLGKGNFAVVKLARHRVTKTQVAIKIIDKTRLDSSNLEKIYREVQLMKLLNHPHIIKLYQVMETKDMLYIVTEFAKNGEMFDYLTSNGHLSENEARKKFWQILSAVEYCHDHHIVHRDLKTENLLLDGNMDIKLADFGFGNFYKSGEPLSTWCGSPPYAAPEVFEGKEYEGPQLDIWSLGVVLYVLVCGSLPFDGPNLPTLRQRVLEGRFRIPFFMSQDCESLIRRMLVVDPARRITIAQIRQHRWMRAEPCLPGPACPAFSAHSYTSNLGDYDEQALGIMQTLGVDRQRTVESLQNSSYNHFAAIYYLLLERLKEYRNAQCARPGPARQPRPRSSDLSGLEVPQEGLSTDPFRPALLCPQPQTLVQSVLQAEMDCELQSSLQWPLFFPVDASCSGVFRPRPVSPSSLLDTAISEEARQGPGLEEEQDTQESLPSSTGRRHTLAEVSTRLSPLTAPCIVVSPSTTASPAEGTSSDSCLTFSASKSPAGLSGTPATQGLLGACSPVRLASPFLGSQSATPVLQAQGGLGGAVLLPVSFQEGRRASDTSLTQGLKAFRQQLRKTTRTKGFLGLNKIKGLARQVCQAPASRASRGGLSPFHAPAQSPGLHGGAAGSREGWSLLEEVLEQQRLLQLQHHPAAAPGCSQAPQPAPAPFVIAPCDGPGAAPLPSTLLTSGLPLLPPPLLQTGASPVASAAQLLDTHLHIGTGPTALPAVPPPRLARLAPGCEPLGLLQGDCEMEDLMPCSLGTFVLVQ
Chain of Serine/threonine-protein kinase SIK2 (Homo sapiens) (Q9H0K1 whole entry, looked up): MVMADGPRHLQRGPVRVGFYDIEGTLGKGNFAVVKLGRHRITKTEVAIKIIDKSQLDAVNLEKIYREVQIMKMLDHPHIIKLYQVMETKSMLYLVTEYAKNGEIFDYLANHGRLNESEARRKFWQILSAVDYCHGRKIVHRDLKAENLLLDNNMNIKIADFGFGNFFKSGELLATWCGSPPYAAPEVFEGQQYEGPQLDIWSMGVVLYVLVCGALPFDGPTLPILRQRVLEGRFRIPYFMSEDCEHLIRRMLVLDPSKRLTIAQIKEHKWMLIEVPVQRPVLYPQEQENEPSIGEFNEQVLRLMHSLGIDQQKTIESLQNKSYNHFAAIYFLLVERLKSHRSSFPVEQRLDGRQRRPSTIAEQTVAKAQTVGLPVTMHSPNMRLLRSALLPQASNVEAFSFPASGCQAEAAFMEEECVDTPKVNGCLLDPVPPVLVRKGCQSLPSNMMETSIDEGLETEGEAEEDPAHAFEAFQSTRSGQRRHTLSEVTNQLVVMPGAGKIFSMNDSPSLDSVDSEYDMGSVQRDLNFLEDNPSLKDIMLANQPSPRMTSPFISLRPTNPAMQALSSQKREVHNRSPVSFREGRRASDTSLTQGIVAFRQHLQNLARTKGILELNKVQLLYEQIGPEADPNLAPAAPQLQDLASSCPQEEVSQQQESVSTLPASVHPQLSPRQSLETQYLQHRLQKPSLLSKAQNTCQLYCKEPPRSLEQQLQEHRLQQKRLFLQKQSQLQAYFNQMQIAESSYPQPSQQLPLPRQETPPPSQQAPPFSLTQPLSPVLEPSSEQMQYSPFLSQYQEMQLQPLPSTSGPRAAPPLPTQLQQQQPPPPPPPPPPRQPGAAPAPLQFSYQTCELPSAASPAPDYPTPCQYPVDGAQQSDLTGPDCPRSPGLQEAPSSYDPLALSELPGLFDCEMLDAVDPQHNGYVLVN
Chain of Serine/threonine-protein kinase pim-2 (Homo sapiens) (Q9P1W9 whole entry, looked up): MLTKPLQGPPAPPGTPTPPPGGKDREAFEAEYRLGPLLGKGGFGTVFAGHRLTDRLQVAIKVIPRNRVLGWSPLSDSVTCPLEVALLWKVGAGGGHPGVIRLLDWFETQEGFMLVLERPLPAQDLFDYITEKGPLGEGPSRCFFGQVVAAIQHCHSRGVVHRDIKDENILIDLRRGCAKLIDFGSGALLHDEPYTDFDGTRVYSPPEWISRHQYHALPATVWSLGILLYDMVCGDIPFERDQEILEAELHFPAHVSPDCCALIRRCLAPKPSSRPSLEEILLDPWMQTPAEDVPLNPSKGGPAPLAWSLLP
Chain of Casein kinase I isoform gamma-1 (Homo sapiens) (Q9HCP0 whole entry, looked up, canonical isoform): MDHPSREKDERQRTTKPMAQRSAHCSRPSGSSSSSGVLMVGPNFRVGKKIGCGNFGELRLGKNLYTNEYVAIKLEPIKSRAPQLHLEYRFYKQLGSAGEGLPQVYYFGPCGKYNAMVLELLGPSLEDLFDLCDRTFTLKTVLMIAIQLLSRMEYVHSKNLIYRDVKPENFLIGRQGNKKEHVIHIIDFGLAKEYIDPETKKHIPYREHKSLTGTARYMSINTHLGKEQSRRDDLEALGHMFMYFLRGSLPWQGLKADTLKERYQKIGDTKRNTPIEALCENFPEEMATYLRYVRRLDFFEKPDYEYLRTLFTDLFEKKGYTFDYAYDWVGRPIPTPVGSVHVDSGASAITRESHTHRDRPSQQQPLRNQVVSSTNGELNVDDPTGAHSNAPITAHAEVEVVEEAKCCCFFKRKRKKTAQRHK
Chain of Casein kinase I isoform alpha (Homo sapiens) (P48729 2-337 limits assumed): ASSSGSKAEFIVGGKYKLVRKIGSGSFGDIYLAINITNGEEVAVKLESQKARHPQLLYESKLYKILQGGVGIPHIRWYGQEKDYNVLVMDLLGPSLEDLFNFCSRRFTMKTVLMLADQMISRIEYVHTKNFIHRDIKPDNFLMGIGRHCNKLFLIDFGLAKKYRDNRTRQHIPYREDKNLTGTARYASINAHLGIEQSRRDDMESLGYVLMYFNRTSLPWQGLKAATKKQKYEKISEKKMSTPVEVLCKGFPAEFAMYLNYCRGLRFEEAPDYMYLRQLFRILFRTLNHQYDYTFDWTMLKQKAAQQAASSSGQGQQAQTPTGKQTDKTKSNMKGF

SMILES | inhibition [1] | inhibition [2] | inhibition [3] | inhibition [4] | inhibition [5] | inhibition [6] | inhibition [7] | inhibition [8] | inhibition [9] | inhibition [10] | inhibition [11] | inhibition [12] | inhibition [13] | inhibition [14] | inhibition [15] | inhibition [16] | inhibition [17] | inhibition [18] | inhibition [19] | inhibition [20]
c1ccc(-c2n[nH]cc2-c2ccnc(-c3ccc(OCCN4CCOCC4)cc3)c2)nc1 | 5.56% | 5.26% | 3.99% | -1.14% | -0.78% | 0.04% | -2.45% | -6.26% | -0.03% | 1.5% | 1.95% | -1.9% | -3.08% | -1.89% | -0.96% | 0.38% | 1.39% | -1.07% | -0.62% | -2.46%
COc1cccc(/C=N/Nc2ncnc3c2cnn3-c2cccc(OC)c2)c1 | -0.53% | 0.38% | 0.16% | 0.99% | 1.08% | 5.07% | 8.61% | 5.87% | 6.63% | 3.28% | 1.31% | 3.46% | 3.86% | 2.47% | 1.38% | 3.37% | 6.05% | 2.82% | 3.51% | 3.16%
CCS(=O)(=O)c1ccc(OC)c(Nc2ncc(-c3ccccc3Cl)o2)c1 | 0.67% | -0.12% | 2.15% | 0.46% | -0.58% | 2.08% | 0.14% | 1.64% | 3.21% | 1.3% | 7.68% | 4.33% | -0.15% | 1.6% | 0.12% | 0.11% | 3.37% | 0.27% | 0.86% | 0.2%
NCc1ccc(-n2c(-c3nonc3N)nc3cnccc32)cc1 | 45.2% | 16.4% | 68.5% | 1.5% | 1.55% | 5.74% | 11.6% | 5.87% | 15.8% | 4.35% | 11.6% | 9.68% | 32.2% | 3.06% | 3.08% | 3.56% | 9.76% | 5.74% | 8.48% | 3.49%
NC(=O)c1cc(-c2ccc(F)cc2)cc(-c2ccncc2)c1N | -1.22% | -0.69% | -5.17% | 1.11% | 2.54% | 4.79% | 9.72% | 7.37% | 8.31% | 3.66% | 2.04% | 3.98% | 5.61% | 2.71% | 4.29% | 6.79% | 2.14% | 4.19% | 4.95% | 3.82%
